Measurements taken from PubChem BioAssay AID652067 (The Scripps Research Institute Molecular Screening Center, 2013).
The whole screen tested about 370,000 compounds, of which about 5,400 (1.5%) were called active.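 The calls were made as follows: active = activation above the mean of all tested compounds plus 3 SD (cut at about 5.5% in these data); inactive = the rest.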 The list comes from a sample in which actives are over-represented; it also holds similar structures and randomly drawn compounds.

System: DAF-12 nuclear receptor (Haemonchus contortus)
Assay: hcDAF-12 driven luciferase reporter activation – cell-based, luminescence, HEK293, lit1-tk-luc reporter, primary screen (AID 652067);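 also: 100% = response to 3 µM Δ7-dafachronic acid high control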
Settings: HEK293 hcDAF-12 lit1-tk-luc reporter, at 6.8 µM, hits give high values, 0% DMSO, 100% Δ7-dafachronic acid

SMILES | activation
COc1ccc(-n2c(SCC(=O)Nc3ccc4cn[nH]c4c3)nnc2-c2cccnc2)cc1 | -1.7% (inactive)
C=CCN1C(=O)[C@@H](CC(=O)NCCCCc2ccccc2)[C@]2(C(=O)OCC)CCCCC/C=C/12 | -0.4% (inactive)
Cc1cnc(NC(=O)Cn2cnc3c2c(=O)n(C)c(=O)n3C)s1 | -1.32% (inactive)
COc1ccc(NC(=O)N(C)C[C@@H]2OCCCC[C@@H](C)Oc3ccc(NC(=O)NC4CCCCC4)cc3C(=O)N([C@H](C)CO)C[C@@H]2C)cc1 | -0.68% (inactive)
N/C(=N\OC(=O)CCC1CCCCC1)c1ccccn1 | 4.24% (inactive)
CC(=O)C1C(c2ccc(Cl)cc2)c2c(n[nH]c2C)CC1(C)O (stereo not drawn) | -0.09% (inactive)
Fc1ccccc1/C=N/Nc1cc(N2CCCCC2)ncn1 | 5.99% (active)
COC(=O)C1=C(C)N(Cc2ccccc2C(F)(F)F)C(=NCC2CC2)NC1c1cccc(Cl)c1 (stereo not drawn) | -1.98% (inactive)
CCS(=O)(=O)N1Cc2ccccc2CC1C(=O)Nc1ccc(OC)cc1OC (stereo not drawn) | -0.97% (inactive)
CCOC(=O)c1c(NC(=O)C(C)Sc2c[nH]c3ccccc23)sc2c1CCC2 (stereo not drawn) | 5.61% (active)
CCOc1ccc(Oc2c(Cl)cnn(-c3ccc(C)cc3)c2=O)cc1 | -0.82% (inactive)
O=C(Nc1cccc(F)c1)c1cc(-c2ccco2)nc2ccccc12 | 5.67% (active)
COC(=O)[C@]12C[C@H](CC(=O)NCCC(C)C)C(=O)N(CCc3ccc(OC)c(OC)c3)C1=C[C@H](C(C)(C)C)O[C@@H]2C | -0.99% (inactive)
CC(=O)C1=C(C)N(Cc2ccccc2)C(=S)NC1c1cccc(Br)c1 (stereo not drawn) | 1.52% (inactive)
Cc1ccc(-n2nc3c(c2NC(=O)CCC2CCCCC2)CS(=O)C3)cc1 (stereo not drawn) | 1.64% (inactive)
O=C(c1cc(-c2ccc(O)cc2)on1)N1CCOCC1 | 6.07% (active)
C[n+]1ccccc1C1CCCC/C1=N\Nc1ccc([N+](=O)[O-])cc1[N+](=O)[O-] (stereo not drawn) | 6% (active)
Cn1c(NCc2cccnc2)nc2cc(-c3ccc(F)cc3)sc2c1=O | -0.57% (inactive)
CCC(=O)Nc1ccc2c(c1)C(=O)N(C)[C@H]1CC[C@H](CC(=O)NCCOC)O[C@@H]1CO2 | -0.71% (inactive)
CCOC(=O)C1=C(C(=O)OCC)C2N(Cc3ccc(C#N)cc3)c3ccccc3[C@@]23C[C@@H](C(=O)OC)N(S(=O)(=O)c2ccc(F)cc2)C3=N1 (stereo partly drawn) | 0.61% (inactive)
N/C(=N\OC(=O)Cc1ccc([N+](=O)[O-])cc1)c1ccccn1 | 1.92% (inactive)
C=CCN1C(=O)[C@@H](CC(=O)NCCCOCCCC)[C@]2(C(=O)OCC)CCCCC/C=C/12 | -0.92% (inactive)

SMILES | activation
COc1ccc(C(C)(NC(C)=O)c2nc(-c3ccc(S(C)(=O)=O)cc3)cs2)cc1 (stereo not drawn) | -1.14% (inactive)
CSCCC(NC(=O)c1ccco1)C(=O)Nc1cc(C)ccn1 (stereo not drawn) | 5.45% (inactive)
CC(C)CC(=O)Nc1ccc(Cc2ccncc2)cc1 | 0.36% (inactive)
Cn1ncc([N+](=O)[O-])c1C(=O)Nc1cc(Cl)ccc1Cl | -1.09% (inactive)
O=S1(=O)c2ccc(Br)cc2OC[C@H](Cc2ccccc2)N1Cc1cn(Cc2ccccc2)nn1 | -0.79% (inactive)
COC(=O)[C@]1(C#N)CC(=O)N(CC2CCCCC2)[C@@H]1c1ccccc1 | 0.64% (inactive)
Oc1cccc2ccc(/C=C/c3ccc(Br)s3)nc12 | 10.2% (active)
Cc1ccc(-c2nnc(SCC(=O)Nc3ccc(Oc4ccccc4)cc3)n2Cc2ccco2)cc1 | -2.76% (inactive)
CCCCn1c(N)c(N(CCOC)C(=O)c2cccc(S(=O)(=O)N3CCCCC3)c2)c(=O)[nH]c1=O | -0.97% (inactive)
COc1cc(NC(=O)CN(C)S(=O)(=O)c2ccc3nc(C)sc3c2)cc(OC)c1 | -1.14% (inactive)
Clc1ccc(-c2cc(-c3ccccn3)on2)c(Cl)c1 | 12.3% (active)
FC(F)(F)c1nc(-c2ccccc2)ncc1-c1nnnn1-c1ccccc1 | -4.23% (inactive)
O=C(NCc1ccccc1)[C@H]1CCCN1C(=O)[C@H]1CCCN1C(=O)N1CCOCC1 | 0.81% (inactive)
O=C(CSc1nnc(-c2ccccn2)n1-c1ccccc1)Nc1ccc2c(c1)OCO2 | -1.02% (inactive)
Cc1nn(C(=O)c2ccoc2C)c(N)c1-c1ccccc1 | 12.4% (active)
COc1ccc(C(=O)CC(=O)c2ccc(C)cc2)c(O)c1 | -0.09% (inactive)
COC(=O)[C@]12C[C@H](CC(=O)NCc3cccc4ccccc34)C(=O)N(CCc3ccc(OC)c(OC)c3)C1=C[C@H](C1CCCC1)O[C@@H]2C | -3.52% (inactive)
Cc1ccccc1NC(=O)CCOc1ccccc1 | 0.95% (inactive)
CC1CC(C)CN(CCCNC(=O)Cn2ncc3c([nH]c4ccccc43)c2=O)C1 (stereo not drawn) | 6.07% (active)
CCOC(=O)N1CCN(C(=O)C[C@H]2C[C@@]3(C(=O)OC)C(=C[C@H](C4CCCC4)O[C@@H]3C)N(Cc3ccccc3)C2=O)CC1 | -0.64% (inactive)
COc1ccc(C(=O)CSc2nnc(-c3cnccn3)n2-c2ccc(C)cc2)cc1 | -3.92% (inactive)
CC(CCN1CCC(C(O)(c2ccccc2)c2ccccc2)CC1)Oc1ccc([N+](=O)[O-])cc1Cl (stereo not drawn) | 6.54% (active)

SMILES | activation
CC1CCCCC1NC(=O)Cn1c(=O)cnc2ccccc21 (stereo not drawn) | 0.69% (inactive)
CCC(=O)c1c(CC)c2n3c1=CC[C@H]3CC(Br)C=2 (stereo partly drawn) | -2.16% (inactive)
CCCCN1CCN(C(=O)c2ccc3c(c2)NC(=O)C(C)(C)O3)CC1 | 0.06% (inactive)
COC(=O)C1=C(C)N(Cc2ccccc2C(F)(F)F)C(=NCc2ccc(C(F)(F)F)cc2)NC1c1ccc(F)cc1 (stereo not drawn) | -0.44% (inactive)
COC(=O)CNC(=O)c1ccc2c(c1)S(=O)(=O)c1ccccc1C2=O | -0.44% (inactive)
CC(C)Cn1c(CCC(=O)O)ccc1-c1cccs1 | -0.34% (inactive)
Brc1ccc(C2CC(c3ccccc3)=Nc3ccccc3N2)cc1 (stereo not drawn) | 4.68% (inactive)
CCOC(=O)c1cccc(NC(=O)CN(C)S(=O)(=O)c2ccc(-c3cocn3)s2)c1 | -1.38% (inactive)
Cc1cc(C)n(C(=O)CCNC(=O)c2ccccc2Cl)n1 | -1.04% (inactive)
COc1ccc(-c2cc(C(=O)NC(C(=O)O)C(C)C)c(C)o2)cc1OC (stereo not drawn) | 1.96% (inactive)
COc1ccccc1N(CC(=O)Nc1ccc(C)cc1Cl)S(=O)(=O)c1cccs1 | -2.56% (inactive)
O=C(c1ccco1)N1CCN(C(=O)c2cc(-c3ccccc3F)no2)CC1 | 0.36% (inactive)
O=C(/C=C/c1cccs1)NCc1cccnc1 | -0.87% (inactive)
O=[N+]([O-])c1cc(Br)c(O)c(/C=N/Nc2nc3ccccc3s2)c1 | 5.75% (active)
Clc1ccc(-n2c(SC/C=C/c3ccccc3)nnc2-c2ccco2)cc1 | -1.47% (inactive)
N[C@@H](Cc1ccccc1)C(=O)N1CCC(C(=O)NCC(=O)Nc2ccc(F)cc2)CC1 | 8.85% (active)
COCCN1CCn2c(nc3cc(NS(C)(=O)=O)ccc32)C1 | 0.72% (inactive)
O=c1c2c(nc3n1CCCCC3)sc1c(O)cccc12 | 5.87% (active)
COC(=O)c1c(NC(=O)COC(=O)[C@@H](NS(=O)(=O)c2ccccc2)C(C)C)sc2c1CCC2 | 1.86% (inactive)
CCCCNc1cccc2c1S(=O)(=O)N[C@@H](C)CO2 | 2.03% (inactive)
CCCCCCN1CCS(=O)(=O)N(Cc2ccc(C(F)(F)F)cc2)C(C(=O)OC)C1 (stereo not drawn) | -2.04% (inactive)
COc1ccc(C(=O)Nc2ccnn2C2CCN(Cc3ccncc3)CC2)cc1 | -0.02% (inactive)

SMILES | activation
COc1ccc(-n2nnnc2SCC(=O)NCc2cccs2)cc1 | -2.07% (inactive)
Cn1c(CNc2nc(-c3ccccc3)cs2)nnc1SCC(=O)c1ccccc1 | -0.8% (inactive)
CCc1cc2c(=O)c(-c3ccon3)c(N)oc2cc1OC | 7.31% (active)
COc1ccc(C2CC(c3cccs3)=NN2C(=O)CSc2nnc(N)s2)cc1OC (stereo not drawn) | -1.14% (inactive)
COc1ccc(SSc2ccc(OC)cc2C(=O)O)c(C(=O)O)c1 | 0.58% (inactive)
C=C(C)C#CC(Cc1ccccc1)N(CC1CC1)/C(N)=N/C(=O)OCc1ccccc1 (stereo not drawn) | -4.1% (inactive)
c1ccc(-c2csc(N3CCc4ccccc4C3)n2)cc1 | 1.49% (inactive)
C=CCN1C(=O)[C@@H](CC(=O)NCC2CCCCC2)[C@]2(C(=O)OC)CCCCC=C12 | -1.65% (inactive)
Cc1ccc(C(=O)C2CCN(CC(=O)NCCC(C)C)CC2)cc1 | -1.66% (inactive)
COCCCNC(=O)C[C@H]1C[C@@]2(C(=O)OC)C(=C[C@H](C(C)(C)C)O[C@@H]2C)N(Cc2ccc3c(c2)OCO3)C1=O | -1.12% (inactive)
C#CCN([C@H](C(=O)OC)C(C)CC)S(=O)(=O)c1ccccc1Br (stereo partly drawn) | -3.57% (inactive)
N#Cc1ccccc1NC(=O)COc1c(Br)cc(Br)c2cccnc12 | 5.88% (active)
O=S(=O)(Nc1ccc2nc(-c3ccco3)[nH]c2c1)c1ccccc1 | 1.02% (inactive)
Cc1c(Cl)cccc1NC(=O)Nc1ccc(C(=O)N2CCCC2)cc1 | -1.91% (inactive)
COc1cccc(CN2C(=O)CCC2(C)C(=O)NC2CCCCCC2)c1 (stereo not drawn) | -2.09% (inactive)
COc1ccc(-c2nnn(Cc3nc(N)nc(N4CCCCC4)n3)n2)cc1 | -2.9% (inactive)
COc1ccc2nc(SCc3ccccc3)nc(C)c2c1 | 7.19% (active)
O=C(NCCc1c[nH]c2ccccc12)OCc1cn(-c2c(F)cccc2F)nn1 | 3% (inactive)
CC(C)(C)N1CC(c2nc3ccccc3n2Cc2ccc(F)cc2)CC1=O (stereo not drawn) | 0.33% (inactive)
COc1ccc(-n2c(SCC(=O)Nc3ccccc3-c3ccccc3)nnc2-c2cccnc2)cc1 | -2.71% (inactive)
C[C@@H]1CN([C@H](C)CO)C(=O)CCCn2cc(nn2)CO[C@H]1CN(C)C(=O)Nc1ccc(N2CCCCC2)cc1 | -1.32% (inactive)
Cc1cccc(/C(N)=N/OC(=O)c2ccccc2Cl)c1 | 10.8% (active)
